Measured values from article PMC4336329 (PLoS ONE, 2015).
In all, about 310,000 compounds went through this assay and about 14,000 (4.5%) showed an effect of 50% or more. The effect is printed as a negative number. The sample holds strong results, similar compounds and a random draw of the others, so the mix is not that of the screen.

Target: human ether-à-go-go-related gene (hERG) potassium channel (human, UniProt Q12809)
Test: primary screen, population patch clamp on CHO cells stably expressing hERG; higher = less effect of the substance
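Further: peak tail current of the secondary pulse compared with the same well before compound.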

human ether-à-go-go-related gene (hERG) potassium channel, sequence (Q12809 whole entry, looked up): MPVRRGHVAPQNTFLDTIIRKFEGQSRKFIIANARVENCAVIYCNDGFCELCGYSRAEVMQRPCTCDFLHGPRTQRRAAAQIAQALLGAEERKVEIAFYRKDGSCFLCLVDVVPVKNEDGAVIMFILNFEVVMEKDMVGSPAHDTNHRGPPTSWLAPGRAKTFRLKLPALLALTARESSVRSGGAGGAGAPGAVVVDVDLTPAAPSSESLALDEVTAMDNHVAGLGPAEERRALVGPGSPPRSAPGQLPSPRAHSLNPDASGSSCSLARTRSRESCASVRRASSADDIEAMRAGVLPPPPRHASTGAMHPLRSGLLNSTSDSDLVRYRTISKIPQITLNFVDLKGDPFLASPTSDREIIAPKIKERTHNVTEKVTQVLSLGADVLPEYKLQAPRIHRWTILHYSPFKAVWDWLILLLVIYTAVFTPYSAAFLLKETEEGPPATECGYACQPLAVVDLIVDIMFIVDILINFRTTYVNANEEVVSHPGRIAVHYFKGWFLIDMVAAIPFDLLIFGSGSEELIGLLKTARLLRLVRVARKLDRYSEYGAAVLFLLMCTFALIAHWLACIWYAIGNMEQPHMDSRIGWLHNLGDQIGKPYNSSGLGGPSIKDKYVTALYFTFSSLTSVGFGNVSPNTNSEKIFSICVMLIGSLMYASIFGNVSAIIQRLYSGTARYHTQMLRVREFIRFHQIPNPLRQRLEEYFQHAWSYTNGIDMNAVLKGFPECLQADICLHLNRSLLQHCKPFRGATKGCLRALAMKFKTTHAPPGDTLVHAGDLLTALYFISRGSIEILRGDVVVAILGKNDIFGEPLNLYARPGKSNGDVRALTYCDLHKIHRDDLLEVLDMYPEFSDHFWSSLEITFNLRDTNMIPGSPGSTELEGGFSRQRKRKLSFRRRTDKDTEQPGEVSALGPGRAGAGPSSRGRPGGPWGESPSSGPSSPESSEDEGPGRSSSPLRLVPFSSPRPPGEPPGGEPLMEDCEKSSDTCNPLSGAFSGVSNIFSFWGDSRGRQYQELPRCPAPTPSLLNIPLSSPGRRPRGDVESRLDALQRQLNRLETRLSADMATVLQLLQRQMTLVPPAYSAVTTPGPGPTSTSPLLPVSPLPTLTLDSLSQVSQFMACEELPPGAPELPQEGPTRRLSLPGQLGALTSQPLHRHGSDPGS

Row | Structure (SMILES) | hERG current change (%, negative = inhibition) at 10uM [%]
1 | CC(C)NC(=O)C1CCN(C2CCN(Cc3nc(C(C)C)cs3)CC2)CC1 | -49.5
2 | O=C(NCCC1=CCCCC1)C1CCN(S(=O)(=O)c2cccs2)CC1 | -29.2
3 | CCOc1ccc(C(=O)NC2CCCCCCC2)cc1 | 4.13
4 | O=C(CSc1nnc(-c2ccco2)o1)NC(=O)Cc1ccccc1 | -5.31
5 | O=C(N/N=C/c1ccc([N+](=O)[O-])cc1)c1c[nH]c2ccccc12 | 19.1
6 | O=C(COc1ccc(Cl)cc1Br)N1CCN(S(=O)(=O)c2ccccc2)CC1 | -9.19
7 | Cc1ccc(NC(=O)CSCC(=O)NCc2ccco2)cc1 | -0.0131
8 | C/C(=N\NC(=O)c1cccc(S(=O)(=O)N2CCCC2)c1)c1ccc(C)cc1 | -50.4
9 | CC1=CC(C)(C)Nc2ccc(OC(=O)c3ccco3)cc21 | -0.0756
10 | CCCN1C(=O)/C(=C/C=C2\N(CC)c3ccccc3C2(C)C)SC1=S | 8.96
11 | CN(Cc1ccccc1)C(=O)c1ccc(Cl)c([N+](=O)[O-])c1 | -53.5
12 | Cc1ccc(NC(=O)Nc2cc(Cl)ccc2C2COC(=O)C2=N)cc1 (stereo not shown) | 27.9
13 | Cc1ccccc1OCC(O)Cn1c(NCc2ccco2)nc2c1c(=O)[nH]c(=O)n2C (stereo not shown) | 4.8
14 | Cc1ccc(-n2[nH]c(C)c(/C=N/c3ccccn3)c2=O)cc1 | 2.58
15 | CCn1c(C)c(C(C)=O)c(N2CCN(c3cccc(Cl)c3)CC2)nc1=S | -27.6
16 | Cc1cc(NCCCN)nc(-c2ccccc2O)n1 | 10
17 | C=CCNC(=O)C1CC(=O)N(c2ccc(OCC(=O)Nc3ccc(OC)cc3)cc2)C1 (stereo not shown) | -3.5
18 | O=C(/C=C/c1ccc([N+](=O)[O-])cc1)NCCc1ccccc1 | -14.4
19 | CCOc1cc(C)c(C(C)C)cc1S(=O)(=O)n1cnc(C)c1 | -18.7
20 | COc1ccc(N2CCN(C3CCCN(Cc4ccc(F)c(F)c4)C3)CC2)cc1 (stereo not shown) | -64.6
21 | O=[N+]([O-])c1ccc2c(c1)OCCOCCOCCOCCOCCOCCO2 | -64.1
22 | CSc1ccc(CCNC(=O)c2ccc(CS(=O)Cc3ccccc3Cl)o2)cc1 (stereo not shown) | -2.87

Row | Structure (SMILES) | hERG current change (%, negative = inhibition) at 10uM [%]
23 | CC(=O)N1CCN(C(=O)c2cc(-c3ccc(Cl)s3)nc3ccccc23)CC1 | -51.8
24 | COCc1c(C(=O)N/N=C(\C)c2ccncc2)nnn1-c1nonc1N | 7.11
25 | COc1ccc(S(=O)(=O)N(CCC(=O)O)Cc2ccccc2)cc1 | 13.7
26 | CN(C)C(=O)COC(=O)c1ccccc1NC(=O)c1ccco1 | -15.7
27 | Cc1ccc(C(=O)NNC(=O)CCN2C(=O)C3CCCCC3C2=O)cc1 (stereo not shown) | -5.88
28 | Cn1c(CN2CCCC2)nc2cc(NC(=O)c3ccc(Cl)cc3)ccc21 | -82
29 | CCN1C(=O)/C(=C\c2ccco2)C(C(=O)OC)=C1C | 10.4
30 | CCC(=O)N1c2ccc(S(=O)(=O)NCCc3ccc(OC)c(OC)c3)cc2CC1C (stereo not shown) | 10.3
31 | COc1ccc(C(=O)NCCC2=CCCCC2)cc1 | -9.79
32 | O=C(NCCNC(=O)c1ccccc1F)c1ccco1.O=C(O)C(=O)O | 13.9
33 | Cc1sc2ncnc(N(C)Cc3ccco3)c2c1C | -4.64
34 | Cc1c(C(=O)NC2CCN(Cc3ccccc3)C2)oc2c(Cl)cccc12 (stereo not shown) | -71.8
35 | Cc1ccc(CNc2ccc3nnc(-c4ccccc4)n3n2)cc1 | 15.7
36 | CCC(C)CN1CCC(CO)(Cc2ccccc2Cl)CC1 (stereo not shown) | -30
37 | CC(NC(=O)NC1CCCCC1)C(c1cccs1)N1CCN(c2ccccc2)CC1 (stereo not shown) | -48.6
38 | O=C(C1CCCN(S(=O)(=O)c2cccs2)C1)N1CCN(C2CCCCC2)CC1 (stereo not shown) | -24.6
39 | O=C(COC(=O)C1CC1)Nc1ncc(Cl)cc1Cl | 8.23
40 | CCN(CC)CCCn1c2c(c(SCC(=O)Nc3cccc4ccccc34)nc1=O)CCC2 | -56.6
41 | Nc1ccccc1C#Cc1ccc([N+](=O)[O-])cc1 | 1.66
42 | O=C(NCc1ccncc1)C1CCCN(S(=O)(=O)c2cc(Cl)ccc2Cl)C1 (stereo not shown) | -61.2
43 | CC(C)(C)C(=O)Nc1ccccc1N1CCN(C(=O)c2ccc(Cl)cc2)CC1 | -48.2
44 | O=C(CCN1CCN(Cc2ccccc2)CC1)NNC(=O)Cc1ccc(Cl)c(Cl)c1 | -74.7

Row | Structure (SMILES) | hERG current change (%, negative = inhibition) at 10uM [%]
45 | CCc1ccc(C(O)(CNCc2ccccc2)c2ccccc2)cc1 (stereo not shown) | -41.6
46 | O=C(NNC(=O)c1ccc(Cl)cc1Cl)c1ccncc1 | 17
47 | O=C(CCc1ccccc1)Nc1ccc(NC(=O)C2CCCCC2)nc1 | 7.57
48 | COc1ccc(CC(=O)Nc2ccc(-c3ccc4nnc(C)n4n3)cc2)cc1OC | 2.72
49 | CCC(=O)c1ccccc1OCCCCn1cncn1.O=C(O)C(=O)O | 4.82
50 | OCCNc1c2ccccc2nc2ccccc12 | -31
51 | Nc1nc(SCC(=O)Nc2ccccc2)nc2nc3c(cc12)CCCC3 | -1.5
52 | CN1CCN(c2nc(-c3ccccc3)ncc2S(=O)(=O)c2ccccc2)CC1 | -63.2
53 | CCOCCCNC(=S)N1CCCN(c2nc3cc(C)ccc3cc2C#N)CC1 | -30.9
54 | Cc1cccc2cc(COC(=O)c3ccccc3)c(=O)[nH]c12 | -0.867
55 | CC1=NN(C(N)=S)C(=O)C1N=Nc1ccccc1C(=O)O (stereo not shown) | 22.1
56 | O=C1CCN(C(=O)Nc2cccc(Cl)c2)N1 | 14.1
57 | COc1ccc(NC(=O)CN(C)C(=O)c2ccc(N3CCCCCC3)c([N+](=O)[O-])c2)cc1 | -51.6
58 | c1ccc(N2CCN(CC3CCCCC3)CC2)cc1 | 9.61
59 | Cc1ccc(C)c(N2CCN(CCCNC(=O)CCC(=O)N3CCOc4ccc(Cl)cc43)CC2)c1 | -55.9
60 | Cn1nnc2cc(C(=O)NCc3ccco3)ccc21 | 1.15
61 | COc1ccc(/C=C2\N=C(c3ccccc3)N(c3ccc(C(=O)O)cc3)C2=O)cc1OC | 6.76
62 | O=C(NCC1CCCO1)c1cccc(Oc2ccccc2)c1 (stereo not shown) | -37.5
63 | O=C(NCCNc1ccc(Cl)cc1[N+](=O)[O-])c1ccccc1F | 3.81
64 | Cc1ccc(SC(C)C(=O)NCc2cccnc2)cc1 (stereo not shown) | 5.44
65 | COc1ccc(C(=O)c2cc([N+](=O)[O-])ccc2N2CCOCC2)cc1 | -23.5
66 | CCOc1cc(/C=N/NS(=O)(=O)c2ccc(OC)cc2)ccc1OCCN1CCOCC1 | -53.8

Row | Structure (SMILES) | hERG current change (%, negative = inhibition) at 10uM [%]
67 | CC(C)c1csc(CN2CCC(CO)(Cc3cccc(F)c3)CC2)n1 | -17.3
68 | CSc1cc(C)n(-c2ccc(Cl)cc2)c(=S)c1C(C)=O | -33.9
69 | CCOc1cccc(CNCCc2c(C)[nH]c3ccc(OC(F)(F)F)cc23)c1O.O=C(O)C(=O)O | -51.9
70 | COc1ccccc1OCC(O)CN1CCOCC1 (stereo not shown) | 15.2
71 | CCc1ccc2nc(N(CCCN(C)C)C(=O)c3ccc(C(=O)c4ccccc4)cc3)sc2c1.Cl | -12.5
72 | CCN(CC(=O)Nc1ccc(OC)cc1)C(=O)c1cc2c(s1)CCCCC2 | 16.3
73 | CN1CCN(CC(=O)Nc2c(C(=O)c3ccccc3)oc3ccccc23)CC1 | -78.9
74 | CCC1CCCCN1CCCNC(=O)Cn1c(=O)c2cccn2c2cccnc21 (stereo not shown) | 12.1
75 | CCCC(=O)N1CCN(c2nc3ccc(CC)cc3s2)CC1 | -23.4
76 | CC(C)CN1CCN(Cc2ccc(C(F)(F)F)cc2)CC1CCO (stereo not shown) | -56.6
77 | Cc1cnc(C(=O)Nc2ccc(F)cc2)cn1 | -0.2
78 | Clc1ccc(CSc2nnc(-c3ccncc3)o2)c(Cl)c1 | 0.528
79 | O=C1N=C(N2C=CC(=C3C=CNC=C3)C=C2)/C(=C/N=NC(=O)c2ccccc2)S1 | 30.3
80 | C=CCn1c(COc2ccc(OC)cc2)nnc1SC(C)C(=O)NC1CC1 (stereo not shown) | -11.6
81 | O=C(CCc1ccccc1)N1CCCN(C(=O)CCc2ccccc2)CC1 | -51.5
82 | Cc1nc(Nc2nc(-c3ccccc3)cc(=O)[nH]2)nc2ccccc12 | -3.73
83 | COc1ccc(-n2c(SC3CCOC3=O)nc3ccccc3c2=O)cc1OC (stereo not shown) | -4.64
84 | CC(NS(C)(=O)=O)C(c1cccs1)N1CCN(c2ccc(F)cc2)CC1 (stereo not shown) | -11.4
85 | O=C(CSc1ccccc1)N1CCN(C(=O)c2ccco2)CC1 | -10.1
86 | CCOc1ccc(C2Nc3ccccc3NC3=C2C(=O)CC(C)(C)C3)cc1OC (stereo not shown) | 15.6
87 | Cn1c2ccccc2c(=O)c2ccc(F)cc21 | 0.557
88 | CCOC(=O)C1CCN(S(=O)(=O)c2ccc(C)cc2)CC1 | 3.36
